Structures are written as SMILES. “And” between values parts separate entries of the source, which are not always exact repeats. Equal values may be shown once. Hit rate of the full screen: of about 16,000 compounds, about 2,600 (16%) were called active. Another 20% or so got no clear call; they are omitted. Calls follow the shape of the dose curve; as a rule, active = well fitted curve in the direction sought with a large enough effect; inconclusive = small, poorly fitted or top-dose-only effect, or effect the other way; inactive = no such curve, though single readings can be large or run the other way. What follows is part of a selection rich in actives, with near analogues and random picks from the rest. More than one record can exist for a structure, and the calls need not agree.
% is scaled to controls: 0 for no effect and ±100 for the full control effect.

In the experiment the target is Cytochrome P450 2D6 (Homo sapiens) (UniProt P10635). The experiment can be described thus: Cytochrome panel assay with activity outcomes. The following applies: recombinant CYP, pro-luciferin dealkylation, luminescence, p450-cyp2d6; series mostly up to 57.1 µM. As to the method: The P450 gene superfamily is involved in the metabolism and clearance of xenobiotics. This assay used various human CYP P450 isozymes to measure the dealkylation of various pro-luciferin substrates to luciferin. The luciferin is then measured by luminescence after the addition of a luciferase detection reagent. Pro-luciferin substrate concentration in the assay was equal to its KM for its CYP P450 isozyme. Inhibitors and some substrates limit the production of luciferin, and decrease measured luminescence.
Cytochrome P450 2D6 (Homo sapiens), sequence (P10635 whole entry, looked up): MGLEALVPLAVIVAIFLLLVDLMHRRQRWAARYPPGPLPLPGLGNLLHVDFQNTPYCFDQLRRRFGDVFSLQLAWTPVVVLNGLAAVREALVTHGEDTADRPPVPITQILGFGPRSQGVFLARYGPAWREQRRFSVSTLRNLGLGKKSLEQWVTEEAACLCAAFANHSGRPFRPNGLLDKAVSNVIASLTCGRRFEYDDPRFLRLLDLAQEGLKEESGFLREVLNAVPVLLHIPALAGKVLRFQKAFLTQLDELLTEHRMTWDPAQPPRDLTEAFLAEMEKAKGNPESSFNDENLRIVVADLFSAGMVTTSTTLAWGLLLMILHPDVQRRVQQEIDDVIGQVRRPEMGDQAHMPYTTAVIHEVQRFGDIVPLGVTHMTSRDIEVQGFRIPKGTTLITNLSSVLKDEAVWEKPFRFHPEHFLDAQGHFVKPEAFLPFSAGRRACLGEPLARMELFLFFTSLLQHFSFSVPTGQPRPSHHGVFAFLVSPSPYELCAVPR
NCGC Assay Protocol Summary:
1, Reagent, 2 uL, Isozyme and Pro-Luciferin
2, Library compounds, 23 nl, 40 uM to 0.24 nM dilution series
3, Controls, 23 nl, Isozyme specific inhibitor
4, Reagent, 2 uL, NADPH regeneration solution
5, Incubation time, 60 min, Isozyme specific temperature
6, Reagent, 4ul, Detection reagent
7, Incubation time, 20 min, Isozyme specific temperature
8, Detection, 1 sec, ViewLux luminescent read
The luciferase-based P450-GloTM Screening Systems were obtained from Promega (Madison, WI) for CYP 1A2 (V9770), CYP 2C9 (V9790), CYP2 C19 (V9880), CYP 2D6 (V9890), and CYP 3A4 Luciferin-PPXE (V9910) and were adapted for 1,536-well microplates and an automated protocol. The control compounds furafylline for 1A2 (F124), sulfaphenazole for CYP 2C9 (S0758), ketoconazole for CYP 2C19 (K1003), quinidine for 2D6 (Q3625), and ketoconazole for 3A4 (K1003) were purchased from Sigma Aldrich (St. Louis, MO). Recombinant P450 enzymes were obtained from baculovirus constructs expressed in insect cells (BD/Gentest).
Medium-binding white solid Kalypsys plates used. Mixtures kept on ice. 1A2: 10 nM 1A2, 100 uM Luc-ME, 100 mM KPO4; 2C9: 10 nM 2C9, 100 uM Luc-H, 25 mM KPO4; 2C19: 5 nM 2C19, 10 uM Luc-H EGE, 50 mM KPO4; 2D6: 5 nM 2D6, 30 uM Luc-ME EGE, 100 mM KPO4; 3A4: 10 nM, 25 uM Luc-PPXE. All amounts are reflected in their final concentration, working concentration is 2x.
NADPH regeneration solution: 1.3 mM NADP+, 3.3 mM glucose-6-phosphate, 3.3 mM MgCl2, 0.4 U/mL glucose-6-phosphate dehydrogenase for all isozymes, 200 mM KPO4 for 3A4. Mixture prepared at RT but kept on ice during automated run.
RT incubation in auxilliary plate hotel for 1A2, 2D6, and 3A4; 37C for 2C9 and 2C19.
Keywords: P450, CYP1A2, CYP2C19, CYP2C9, CYP2D6, CYP3A4, Luciferase, MLSMR, MLSCN, NIH Roadmap, qHTS, NCGC
On to `NS(=O)(=O)c1cc([C@@]2(O)NC(=O)c3ccccc32)ccc1Cl`, for which the AC50 – broadly, the concentration giving half of the maximal activity seen – was “inactive”.

Consider `Cc1o[nH]c(=O)c1C[C@H](N)C(=O)O`, for which the AC50 result is “inactive and 15.8 µM (active)”.

On to `O=C(NCP(=O)(O)O)c1cccnc1`, for which the activity, negative = inhibition is -2.73% [at 11.4 µM] (inactive).

`N[C@@H](Cc1cc(Br)c(O)c(Br)c1)C(=O)O`: the activity, negative = inhibition was 10.2% [at 11.4 µM] (inactive).

As to `CCC(=O)O[C@H]1CC[C@H]2[C@@H]3CCC4=CC(=O)CC[C@]4(C)[C@H]3CC[C@]12C`, the AC50 entry is “inactive”.

Take `CC[C@]1(C2=NCCN2)Cc2ccccc2O1`: the half-maximal activity concentration (AC50) is 12.6 µM (active).

`NCCCC[C@H](N[C@@H](CCc1ccccc1)C(=O)O)C(=O)N1CCC[C@H]1C(=O)O`: the AC50 result was “inactive”.

Turning to `O=C(Oc1ccc(S(=O)(=O)F)cc1F)c1ccccc1Cl`, the activity, negative = inhibition was 12.8% [at 11.4 µM] (inactive).

As for `COC(=O)[C@@H]1[C@@H]2C[C@H]3c4[nH]c5cc(OC)ccc5c4CCN3C[C@@H]2C[C@H](OC(=O)/C=C\c2cc(OC)c(OC)c(OC)c2)[C@H]1OC`, the AC50 result was “inactive”.

On to `COc1cc2c(cc1OC)[C@@H]1C(=O)c3ccc4c(c3O[C@@H]1CO2)C=CC(C)(C)O4`, for which the AC50 was 0.0631 µM (active).

Regarding `O=C(/C=C\c1ccc(Cl)cc1)N[C@@]12CCC(=O)[C@@H]3Oc4c(O)ccc5c4[C@@]31CCN(CC1CC1)[C@@H]2C5`, the AC50 is 5.01 µM (active).

Turning to `C[N+]1([O-])[C@@H]2CC(OC(=O)[C@@H](CO)c3ccccc3)C[C@@H]1[C@H]1O[C@H]12` (stereo not given in full), the AC50 entry was “inactive”.

Take `O=c1cc(-c2ccc(O)cc2)oc2c([C@H]3O[C@@H](CO)[C@@H](O)[C@@H](O)[C@@H]3O)c(O)cc(O)c12`: the AC50 result was “inactive”.

Turning to `O=C1c2cc([N+](=O)[O-])ccc2-c2ccc3c4ccc5c6c(ccc(c7ccc1c2c73)c64)C(=O)c1cc([N+](=O)[O-])ccc1-5`, the activity, negative = inhibition is -6.4% [at 11.4 µM] (inactive).

`CCCCC/C=C\C/C=C\C/C=C\C/C=C\CCCC(=O)NCC(=O)O`: the AC50 entry was “inactive”.

Take `COc1cc(CNC(=O)CCCC/C=C\C(C)C)ccc1O`: the AC50 result was “inactive”.

As for `CC12CN3CC(C)(CN(C1)C31CCSCC1)C2=O`, the AC50 entry was “inactive”.

Consider `CCn1cc(C(=O)O)c(=O)c2cc3c(cc21)OCO3`, for which the activity, negative = inhibition is 2.37% [at 25.6 µM] (inactive).

Regarding `OC1(c2ccc(Cl)cc2)CCN(Cc2c[nH]c3ccccc23)CC1`, the AC50 is 0.316 µM (active).

As for `c1cc(C2N3CCCN2CC3)ccn1` (stereo not given), the activity, negative = inhibition is 15.8% [at 11.4 µM] (inactive).

For the compound `Cc1ccc(S(=O)(=O)NCC2CCC(C(=O)N3CCC4(CC3)OCCO4)CC2)cc1` (stereo not given), the AC50 result was “inactive”.

As for `O=C1CS[C@@H](c2ccccc2Cl)c2cc(Cl)ccc2N1`, the AC50 entry was “inactive”.

Take `Cc1noc(C)c1C(=O)N1CCC2(CCCN(CC(C)C)C2)CC1`: the half-maximal activity concentration (AC50) is 12.6 µM (active).

Regarding `N[C@H](CCl)C(=O)O`, the AC50 entry is “inactive”.

`C[C@@H]1O[C@H](O[C@@H]2C[C@@H](O)[C@]3(CO)[C@H]4[C@H](O)C[C@]5(C)[C@@H](C6=CC(=O)OC6)CC[C@@]5(O)[C@@H]4CC[C@]3(O)C2)[C@@H](O)[C@H](O)[C@H]1O`: the AC50 was 0.0501 µM (active).

In the case of `CN1CC[C@@]23c4ccccc4N[C@H]1[C@]21CCN(C)[C@@H]3Nc2ccccc21`, the AC50 result is “inactive”.

As for `C[C@@H]1O[C@H](O[C@H]2C[C@@H](O)[C@@]3(CO)[C@H]4[C@@H](O)C[C@]5(C)[C@@H](C6=CC(=O)OC6)CC[C@]5(O)[C@H]4CC[C@]3(O)C2)[C@@H](O)[C@H](O)[C@@H]1O`, the AC50 result is “inactive”.

For the compound `S=C(S)N1CCCC1`, the AC50 entry was “inactive”.

Take `NC(N)=NCCN=C(N)N`: the activity, negative = inhibition was -4.24% [at 11.4 µM] (inactive).

For the compound `CN(C)C(=O)Oc1cc(OC(=O)N(C)C)cc([C@@H](O)CNC(C)(C)C)c1`, the AC50 is 7.94 µM (active).

On to `CCOC(=O)c1cncn1[C@H](C)c1ccccc1`, for which the AC50 entry is “inactive”.

As to `O=C(Oc1ccccc1)N1CCC2(CCN(Cc3ccncc3)CC2)CC1`, the AC50 result was “inactive”.

In the case of `N[C@@]1(C(=O)O)CC[C@H](C(=O)O)C1`, the AC50 result is “inactive”.

As to `CC(C)CN1CC[C@@]2(CCCN(C(=O)Oc3ccccc3)C2)C1`, the AC50 was 6.31 µM (active).

As for `CCCCCCC[n+]1ccc(-c2cc[n+](CCCCCCC)cc2)cc1`, the AC50 is 7.94 µM (active).

`NC(N)=NS(=O)(=O)c1ccc(N)cc1`: the AC50 entry was “inactive”.

On to `CCCCCC[C@H]1C(=O)O[C@H](C)[C@H](NC(=O)c2cccc(NC=O)c2O)C(=O)O[C@@H](C)[C@H]1OC(=O)CC(C)C`, for which the AC50 entry is “inactive”.

As for `C=CCN1C[C@H](C)N([C@H](c2ccc(C(=O)N(CC)CC)cc2)c2cccc(O)c2)C[C@H]1C`, the AC50 entry was “inactive”.

Take `O=c1cc(-c2ccc(O)cc2)oc2cc(O)cc(O)c12`: the AC50 result is “inactive”.

Regarding `O=C(Nc1ccc(C(F)(F)F)cc1)c1cccn(Cc2ccc3c(c2)OC(F)(F)O3)c1=O`, the AC50 entry was “inactive”.

In the case of `CCN1CCC2(CC1)NC(CO)(CO)CO2`, the AC50 result is “inactive”.

For the compound `O=S(=O)(c1ccccc1)N1CCCCC1c1cccnc1` (stereo not given), the AC50 result is “inactive”.

Consider `O=C(Nc1cccc(F)c1)N1CCCC2(CCN(C(=O)Oc3ccccc3)CC2)C1`, for which the AC50 result was “inactive”.

In the case of `CCN1C[C@]2(C)CC[C@H](OC)[C@@]34[C@@H]2[C@H](OC(C)=O)[C@]2(OCO[C@@]25C[C@@H](OC)[C@@H]2C[C@@]3(O)[C@H]5[C@@H]2OC)[C@H]14`, the AC50 entry is “inactive”.

Regarding `O=C(CCCN1CCC(n2c(=O)[nH]c3ccccc32)CC1)c1ccc(F)cc1`, the AC50 was 6.31 µM (active).

The values above are taken from PubChem BioAssay AID1851 (National Center for Advancing Translational Sciences (NCATS), 2009).
